# Experimental data as given in PubChem BioAssay (NCATS).
# Results filed as inconclusive are left out. A call without a number means that no potency is given here. Active and inactive are the calls of the source. Unless noted, calls follow the shape of the dose curve; as a rule, active = well fitted curve in the direction sought with a large enough effect; inconclusive = small, poorly fitted or top-dose-only effect, or another doubt; inactive = no such curve, though single readings can be large; an effect the other way counts as inactive or inconclusive.
# Experiments:
# [1] = qHTS for Inhibitors of Plasmodium falciparum (GB4) proliferation (AID 504315); also: nearly all actives have a fitted effect of over 50% in size; conditions: P. falciparum GB4 in erythrocytes, SYBR Green DNA, 72 h; series mostly up to 6.7 µM
# Summary of the method: (§1)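 Parasite growth measured as SYBR Green DNA fluorescence (ex 485, em 535 nm) after overnight lysis following 72 h culture at 37 °C, 0.3% parasitemia, 2.5% hematocrit. Values normalized against DMSO and 0.29 uM artemisinin controls, with plate-stack correction.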
# [2] = qHTS for Inhibitors of Plasmodium falciparum (HB3) proliferation (AID 504318); also: nearly all actives have a fitted effect of over 60% in size; conditions: P. falciparum HB3 in erythrocytes, SYBR Green DNA, 72 h; series mostly up to 7.21 µM
# Summary of the method: as §1
# [3] = qHTS for Inhibitors of Plasmodium falciparum (CP250) proliferation (AID 504320); conditions: P. falciparum CP250 in erythrocytes, SYBR Green DNA, 72 h; series mostly up to 6.7 µM
# Summary of the method: as §1
# [4] = target: Atrial natriuretic peptide receptor 1 (Homo sapiens) (UniProt P16066); assay: Natriuretic polypeptide receptor (hNpr1) antagonism - Pilot CMLD screen (AID 1347052; calls by dose curve;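 also: cGMP level read as GloSensor luciferase luminescence after agonist stimulation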); conditions: HEK293 hNpr1 GloSensor cGMP luminescence, ANP-stimulated; series mostly up to 9.22 µM
# Atrial natriuretic peptide receptor 1 (Homo sapiens), sequence (P16066 whole entry, looked up): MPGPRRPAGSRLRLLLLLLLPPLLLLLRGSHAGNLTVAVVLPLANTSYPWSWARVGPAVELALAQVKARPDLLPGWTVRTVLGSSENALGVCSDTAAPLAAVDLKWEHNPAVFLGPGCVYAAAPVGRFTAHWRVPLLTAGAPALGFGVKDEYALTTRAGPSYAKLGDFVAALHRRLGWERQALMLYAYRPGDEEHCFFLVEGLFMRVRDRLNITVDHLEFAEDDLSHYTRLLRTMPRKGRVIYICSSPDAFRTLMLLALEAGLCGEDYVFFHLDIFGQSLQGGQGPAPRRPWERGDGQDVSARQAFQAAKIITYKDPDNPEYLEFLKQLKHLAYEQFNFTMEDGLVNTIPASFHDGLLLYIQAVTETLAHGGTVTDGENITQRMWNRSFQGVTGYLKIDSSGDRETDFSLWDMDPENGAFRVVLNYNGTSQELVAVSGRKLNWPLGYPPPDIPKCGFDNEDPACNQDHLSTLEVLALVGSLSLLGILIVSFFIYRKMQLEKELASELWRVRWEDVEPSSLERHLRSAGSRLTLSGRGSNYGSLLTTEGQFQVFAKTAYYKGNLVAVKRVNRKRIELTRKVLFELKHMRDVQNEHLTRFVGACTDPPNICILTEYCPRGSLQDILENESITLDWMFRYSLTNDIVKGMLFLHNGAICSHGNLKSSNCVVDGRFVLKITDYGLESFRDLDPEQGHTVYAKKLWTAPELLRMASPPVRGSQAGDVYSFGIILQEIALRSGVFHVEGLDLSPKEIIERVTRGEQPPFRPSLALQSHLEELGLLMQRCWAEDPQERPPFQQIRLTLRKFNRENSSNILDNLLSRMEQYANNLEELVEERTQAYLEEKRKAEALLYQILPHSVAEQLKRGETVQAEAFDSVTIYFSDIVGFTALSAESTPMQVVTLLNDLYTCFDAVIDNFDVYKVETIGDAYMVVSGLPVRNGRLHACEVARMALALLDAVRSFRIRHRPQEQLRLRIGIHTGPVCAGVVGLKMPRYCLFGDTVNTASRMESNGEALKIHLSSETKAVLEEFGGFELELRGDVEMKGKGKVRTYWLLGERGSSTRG
# [5] = qHTS for Inhibitors of Plasmodium falciparum (7G8) proliferation (AID 504316); also: nearly all actives have a fitted effect of over 65% in size; conditions: P. falciparum 7G8 in erythrocytes, SYBR Green DNA, 72 h; series mostly up to 6.7 µM
# Summary of the method: as §1
# Potency is read from the fitted curve at half-maximal effect.
Compound,Potency [1],Potency [2],Potency [3],Potency [4],Potency [5]
CCN1C(=NCc2cccc(C(F)(F)F)c2)NC(c2cccc(C(F)(F)F)c2)C(C(=O)OC)=C1C (configuration not stated),95.3 nM (active),inactive,757 nM (active),inactive,–
CC(=O)C1=C(C)N(Cc2ccco2)C(=O)NC1c1ccccc1 (configuration not stated),inactive,inactive,inactive,inactive,–
CC1(C)CC(=O)C2=C(C1)O[C@@]1(c3ccsc3)Cc3cc(C#N)ccc3[C@H]2O1,inactive,inactive,inactive,inactive,–
COC(=O)N[C@H](C[N+](=O)[O-])c1cccc(C)c1,inactive,inactive,inactive,inactive,–
COc1cccc([C@@H]2Oc3ccc(OC)cc3C(=O)[C@@H]2OC(=O)Nc2cc(OC)c(OC)c(OC)c2)c1,inactive,inactive,inactive,inactive,–
COC(=O)C1=C(C(=O)OC)[C@@H]2N(Cc3ccccc3)c3ccccc3[C@@]23C[C@@H](C(=O)OC)N(C(=O)NCc2ccccc2)C3=C1,inactive,–,inactive,inactive,–
COC(=O)C1=C(C)N(CC2CC2)C(=O)NC1c1ccc(Br)cc1 (configuration not stated),inactive,inactive,inactive,inactive,–
COC(=O)C(C(=O)OC)[C@@H]1O[C@@]23COC=C[C@]2(C)[C@@H]3c2ccccc21,inactive,inactive,inactive,inactive,–
COC(=O)CC=C[C@@H](C)[C@@H](C=NOC[C@H]1O[C@H](c2ccccc2)C=C[C@H]1Oc1ccc(OC)cc1)N[S+](=O)([O-])c1ccc(C)cc1,inactive,–,inactive,inactive,–
COc1cc(CCN2C(=O)NC(c3cccc(C(F)(F)F)c3)C(C(C)=O)=C2C)cc(OC)c1OC (configuration not stated),inactive,–,inactive,inactive,–
COc1ccc([C@]23Cc4c(ccc5ccccc45)[C@H](O2)C2=C(CCCC2=O)O3)cc1,inactive,–,inactive,inactive,–
COC(=O)C1=C(C(=O)OC)[C@@H]2N(C)c3ccc(OC)cc3[C@@]23C[C@@H](C(=O)OC)N(C(=O)N2CCNC2=O)C3=N1,inactive,–,inactive,inactive,–
COC(=O)C1=C(C)N(CCc2cc(OC)c(OC)c(OC)c2)C(=O)NC1c1ccc(Br)cc1 (configuration not stated),inactive,–,inactive,inactive,–
COc1cccc2c1[C@H](C=Cc1ccccc1)[C@@H]([C@H](O)CN=[N+]=[N-])OC2,inactive,–,inactive,inactive,–
COc1ccc([C@]23Cc4ccccc4[C@H](O2)c2c(cc(C)n(Cc4ccccc4)c2=O)O3)cc1,2130 nM (active),–,inactive,inactive,–
C=CCNC(=O)[C@H]1C=C(OC)C(=O)C[C@H](c2ccccc2)[C@H]1C,inactive,–,inactive,inactive,–
C[C@@H]1CC2CCCC2[C@]2(O1)C(=O)Nc1ccccc12 (some centres not stated),inactive,–,inactive,inactive,–
CCOC(=O)CCN1C(=O)[C@@H]2[C@H]3[C@H](O)[C@H](O)CC(=NOCc4ccccc4)[C@@H]3CC[C@H]2C1=O,inactive,–,inactive,inactive,–
C=C(CCN1C=C(C(=O)OCC)C(c2ccccc2)NC1=O)c1ccc(Cl)cc1 (configuration not stated),inactive,–,inactive,inactive,–
C#CCCCON=C1C[C@@H](O)[C@H](O)[C@H]2[C@@H]3C(=O)N(Cc4ccc5c(c4)OCO5)C(=O)[C@@H]3CC[C@@H]12,inactive,–,inactive,inactive,–

Compound,Potency [1],Potency [2],Potency [3],Potency [4],Potency [5]
C[C@@H](c1ccccc1)N1C(=O)[C@@H]2[C@H]3[C@H](O)[C@H](O)CC(=NOC[C@@H](O)COCc4ccco4)[C@H]3CC[C@H]2C1=O,inactive,–,inactive,inactive,–
CC(C)=CCCC(C)=CCN1C(=O)[C@@]2(CC(C)=C[C@@H](COCc3ccccc3)O2)c2ccccc21,inactive,–,inactive,inactive,–
C#CCCOC(=O)N1C2=NC3=C(C(=O)N(Cc4ccc5c(c4)OCO5)C3=O)C3N(C)c4ccccc4[C@]23C[C@H]1CO (some centres not stated),inactive,–,inactive,inactive,–
C=C(C)C[C@@]1(c2ccccc2)Oc2ccccc2C2=NCCN=C21,inactive,–,inactive,inactive,–
CCc1cc2c(nc1CC)CCN(CCC(C)=NOCC[C@@H]1C=C[C@H](OC(C)=O)[C@@H](COC(C)=O)O1)C2,inactive,–,inactive,inactive,–
C[C@H]1CC[C@H]2C(=O)N(Cc3ccccc3)C[C@@H](O)CN2[C@H]1c1cccc(Br)c1,inactive,–,inactive,inactive,–
COCCN1C(=O)NC(c2ccc(Br)cc2)C(C(=O)OC)=C1C (configuration not stated),inactive,–,inactive,inactive,–
CC1=CC[C@@H](COc2ccccc2)O[C@@]2(C1)C(=O)N(Cc1ccc(F)cc1)c1ccccc12,inactive,–,inactive,inactive,–
C#CCOCC#CC[C@@]1(C(=O)OC)C=C[C@@H](C)[C@H](c2ccccc2Br)N1C(=O)C(F)(F)F,inactive,–,inactive,inactive,–
O=C(N[C@H](c1cccc(Br)c1)[C@@H]1CCCC=C1c1ccccc1)C(F)(F)F,–,–,–,inactive,inactive
C[C@H]1C=CCC(=O)NCc2cccc(c2)CNC(=O)N[C@@H]1c1ccccc1,inactive,–,inactive,inactive,–
Cc1cc2c(nc1C)CCCCN2C[C@H](C)ON=C1[C@H]2CCn3c(=O)n(-c4ccccc4)c(=O)n3[C@@H]2[C@H](O)[C@@H]2O[C@H]12,inactive,–,inactive,inactive,–
CC(C)=CCCC(C)=CC=CC1=CC2(C)CC1(C)C(C=C(C)CCC=C(C)C)CC2=O (configuration not stated),inactive,–,inactive,inactive,–
CC1=C[C@@H](COCc2ccccc2)O[C@@]2(C1)C(=O)Nc1cccc(Br)c12,inactive,–,inactive,inactive,–
C#CCN1C(=O)[C@]2(OCCC=C[C@H]2C)c2c(Br)cccc21,inactive,–,inactive,inactive,–
CC(C)=CCCC(C)=CCON=C1C[C@@H](O)[C@@H](O)[C@@H]2[C@H]3C(=O)N(Cc4ccc5c(c4)OCO5)C(=O)[C@@H]3CC[C@H]12,inactive,–,inactive,inactive,–
COc1ccc2c3c(c(=O)oc2c1)[C@H]1O[C@](c2ccsc2)(Cc2cc(C#N)ccc21)O3,inactive,–,inactive,inactive,–
Cc1cc2c(c(=O)n1Cc1ccccc1)[C@H]1O[C@](CCCCN3C(=O)c4ccccc4C3=O)(Cc3cc(C#N)ccc31)O2,inactive,–,inactive,inactive,–
O=C1[C@@H]2[C@H]3[C@H](O)[C@H](O)CC(=NOC[C@@H](O)COCc4ccco4)[C@@H]3CC[C@H]2C(=O)N1Cc1ccccc1,inactive,–,inactive,inactive,–
Oc1ccc2c(c1-c1c(O)c(Br)cc3c1CCCC3)CCCC2,inactive,–,inactive,inactive,–

Compound,Potency [1],Potency [2],Potency [3],Potency [4],Potency [5]
CC(CCN1CCCc2nc(C)c(C)cc21)=NOC[C@@H](O)COCc1ccco1,inactive,–,inactive,inactive,–
COc1ccc2c(c1)CO[C@H]([C@H](O)CO)[C@H]2C=Cc1ccccc1,inactive,–,inactive,inactive,–
C[C@]12C[C@@](C)(C=C1C=Cc1ccc(C(F)(F)F)cc1)C(=O)C[C@H]2c1ccc(C(F)(F)F)cc1,1510 nM (active),–,inactive,inactive,–
C[C@@H]1CC[C@H]2C(=O)N(Cc3ccccc3)C[C@H](O)CN2[C@@H]1c1ccc(Br)cc1,1690 nM (active),–,inactive,2990 nM (active),–
CC12C=C(C=Cc3ccccc3)C(C)(C1)C(c1ccccc1)CC2=O (configuration not stated),inactive,–,inactive,inactive,–
COc1cccc([C@@H](NC(=O)C(F)(F)F)[C@@H]2CCCC=C2c2ccccc2)c1,inactive,–,inactive,inactive,–
CC1=C[C@@H](COCc2ccccc2)O[C@@]2(C1)C(=O)N(CC1CC1)c1ccccc12,inactive,–,inactive,inactive,–
COC(=O)c1c(C(=O)OC)c2c3cc(OC)c(OC)cc3cc([Si](C)(C)C)n2c1C(=O)OC,–,2130 nM (active),inactive,inactive,1510 nM (active)
CCCC[C@]12Cc3cc(OC)c(OC)cc3[C@H](O1)c1c(cc(-c3ccccc3)oc1=O)O2,–,–,–,inactive,1510 nM (active)
CCN1C(N(C)CCc2ccc(Br)cc2)=NC(c2ccccc2)C(C(=O)OC)=C1C (configuration not stated),–,inactive,–,inactive,inactive
C=CCN=C1NC(c2cccc(C(F)(F)F)c2)C(C(=O)OC)=C(C)N1Cc1ccccc1 (configuration not stated),–,inactive,–,inactive,inactive
C=CCOCCC=C1c2ccccc2[C@@H](OC)[C@@H]1C,–,–,–,inactive,1510 nM (active)
CCc1cc2c(nc1CC)CCN(CCC(C)=NO[C@@H](C)c1cn([C@H](CO)Cc3ccccc3)nn1)C2,–,–,–,inactive,1690 nM (active)
COC(=O)c1ccc(CN2C(=O)[C@@]3(CC(C)=CC[C@@H](C)O3)c3ccccc32)cc1,–,inactive,inactive,inactive,inactive
COc1ccc(COC(=O)NN=C2C[C@@H](O)[C@@H](O)[C@@H]3[C@H]4C(=O)N([C@@H](C)c5ccccc5)C(=O)[C@@H]4CC[C@H]23)cc1,–,inactive,inactive,inactive,inactive
COC(=O)C1=C(C)N(Cc2ccccc2)C(=S)NC1c1cccc(C(F)(F)F)c1 (configuration not stated),–,inactive,inactive,inactive,inactive
COc1ccc(O[C@H]2C=C[C@@H](c3ccccc3)O[C@H]2CON=C(C)CCN2CCCc3nc(C)c(C)cc32)cc1,–,3290 nM (active),–,inactive,1510 nM (active)
CC(=O)OC[C@H]1O[C@H](CC=NO[C@H](C)c2cn([C@H](CO)Cc3ccccc3)nn2)C=C[C@@H]1OC(C)=O,–,inactive,inactive,inactive,inactive
